Data reported in PubChem BioAssay AID1823 (The Scripps Research Institute Molecular Screening Center, 2009).
Hit rate of the full screen: of about 16,000 compounds, about 70 (0.4%) were called active. Many of the other results were omitted from the sample, so actives are more common in it than they were. A number with no mark means an inactive call. Cut-off read from the data, not from the text of the source: active = inhibition above about 75%; inactive = the rest.

assay: quenches luminol chemiluminescence in Nox1 counter-screen (AID 1823); conditions: HRP/luminol/H2O2 chemiluminescence counterscreen; at 6.7 µM; stronger effect = higher value

Compound	inhibition [%]
CS(=O)(=O)Nc1ccc(/C(N)=N/OC(=O)c2cccs2)cc1	2.83
CS(=O)(=O)c1ccc(C(=O)Nc2cccc(Cl)c2)cc1	2.61
O=[N+]([O-])c1ccc2c(c1)CCN2S(=O)(=O)c1ccccc1	-4.92
CC(C)(C)C(=O)NNC(=O)c1ccc(Oc2ccc(C3SCCS3)cc2)o1	-19.4
CCCN(CCC)S(=O)(=O)c1ccc(C(=O)Oc2c(C)cccc2OC)cc1	-5.62
O=C(c1ccc(Oc2ccc(Cl)cc2)c([N+](=O)[O-])c1)N1CCCC1	2.31
CCOC(=O)C(NC(=O)c1ccco1)(Nc1cc(C)ccn1)C(F)(F)F (stereo unspecified)	-2.71
O=C(CN1CCOCC1)NNC(=O)c1cccs1	3.1
O=C(Nc1ccccc1-c1ccccc1)c1cccs1	0.86
CC(C)N(C(=O)c1ccc(-c2ccccc2F)cc1)C(C)C	-5.07
CCc1cnc(NS(=O)(=O)c2cc(Cl)sc2Cl)nc1-c1c(F)cccc1F	-0.98
O=C1COCC(=O)N1c1ccc2c(c1)OCO2	-6.14
N#Cc1c(C2CCCCC2)[nH]c(=S)[nH]c1=O	11.2
CC(=O)NC12CC3(C)CC(C)(CC(C)(C3)C1)C2	2.16
CC1(NC(=O)OCc2ccccc2)CC1NC(=O)OCc1ccccc1 (stereo unspecified)	1.98
Cc1ccc(S(C)(=O)=NC(=O)NS(=O)(=O)Oc2ccc(Cl)cc2Cl)cc1 (stereo unspecified)	2.88
Cc1ccc(Oc2c(C)[nH]c(=S)[nH]c2=O)cc1	-0.85
Oc1c(Cl)c(Cl)c(Cl)c2ccccc12	4.73
O=S(=O)(Oc1cccc(C(F)(F)F)c1)c1cc(S(=O)(=O)c2ccccc2)cs1	3.95
CN(Cc1nnc(-c2ccc3ccccc3c2)o1)c1nnc(C(F)(F)F)s1	-4.66
Cc1noc(C)c1S(=O)(=O)N1CCN(C2c3ccccc3-c3ccccc32)CC1	0.21
CSc1nc(-n2nc(C)cc2C)nc(-c2ccco2)c1C#N	1.13

Compound	inhibition [%]
c1ccc2sc(-c3csc(-c4ccc5c(c4)OCCO5)n3)nc2c1	3.06
O=C(Nc1ccc(F)cc1OC(F)(F)F)N1CCC(O)CC1	-1.8
CC(C)CCOS(=O)(=O)c1ccc2c(c1)Cc1cc(S(=O)(=O)OCCC(C)C)ccc1-2	-0.63
CCOC(=O)c1c[nH]n2c(=O)c3c(nc12)CCC3	0.29
FC(F)(F)c1ccc(-n2cn[nH]c2=S)cc1	53.1
COc1ccc(C2CC(c3cccs3)=Nc3ccccc3S2)c(Cl)c1OC (stereo unspecified)	-0.88
Cc1cc(C)nc(N/C=C(\C#N)S(=O)(=O)c2ccc(Cl)cc2)n1	2.84
N/C(Cc1cccs1)=N\OC(=O)c1ccccc1	-0.54
Cc1ccc(N=C2SC3(CC3)C(=O)N2c2ccc(C)cc2)cc1	-0.15
CCOC(=O)NC(=O)/C(=C/NCc1cccs1)C(=O)OCC	1.42
CSc1sc(NC(=O)N2CCOCC2)c(-c2ccc(Cl)cc2)c1C#N	3.63
Cn1cccc1-c1n[nH]c(=S)n1-c1ccc(Cl)cc1Cl	2.46
CCCc1nc(N)ncc1C(=O)OCC	-1.66
O=C(Nc1ccc(Cl)cc1)c1csc(COc2ccc3nonc3c2)n1	3.82
CCCCN1Cc2c(nc3cc(-c4ccccc4)[nH]n3c2=O)C1=O	5.15
Cn1nccc1NC(=O)CC(CC(=O)O)c1ccccc1 (stereo unspecified)	-2.7
O=C(NCc1csc(-c2cccs2)n1)Nc1ccccc1-c1ccccc1	0.51
CSc1sc(C(=O)NC2CC2)c(-c2ccc(Cl)cc2)c1C#N	2.76
O=C1C(Cl)=C(Oc2cc(Cl)c(Cl)cc2Cl)C(=O)c2ccccc21	0.81
O=C(c1ccc(F)cc1)C1CCN(Cc2cn[nH]c2-c2ccccc2)CC1	0.3
N#Cc1ccc(Oc2ccc(Cl)cc2)c([N+](=O)[O-])c1	-1.59
Cc1noc(C)c1C(=O)N1CCOCC1	-1.15

Compound	inhibition [%]
CCOC(=O)c1c(C)csc1NC(=O)CC(=O)C(F)(F)F	-0.11
COC(=O)/C=C/c1cn(C2OCC(CO)C2O)c(=O)[nH]c1=O (stereo unspecified)	-0.07
CSc1nsc(SC)c1C(=O)Nc1cc(C(F)(F)F)cc(C(F)(F)F)c1	1.1
N#Cc1sccc1Br	0.55
CCOC(=O)NC(=O)/C(=C/NC(C)C)C(=O)OCC	2.4
COC(=O)c1sc(S(C)=O)c(-c2ccon2)c1C (stereo unspecified)	0.42
N#C/C(=C\c1ccsc1Sc1ccc(Cl)cc1)S(=O)(=O)c1ccc(Cl)cc1	2.56
O=c1[nH]/c(=C/c2ccc(OC(F)(F)F)cc2)c(=O)[nH]/c1=C/c1ccc(OC(F)(F)F)cc1	0.16
CNC(=O)c1ccccc1Sc1ccccc1C(=O)NC	-0.03
CN(C)/C=C1/C(=O)NN=C1CSc1ccc(Cl)cc1	-3.51
CCSC(=O)NCc1ccccc1	-0.89
Cn1ncc(Br)c1NC(=O)C(C)(C)C	4.37
NNC(=O)c1cc(OCC(F)(F)F)nc(OCC(F)(F)F)c1	9.46
O=c1[nH]cc(Br)c(=O)[nH]1	-0.43
O=C(CCN1CCN(C(c2ccccc2)c2ccccc2)CC1)c1ccccc1	-3.01
O=C(O)CC(CC(=O)N1CCOCC1)c1ccccc1 (stereo unspecified)	-4.82
Cc1onc(-c2ccccc2Cl)c1NC(=O)N1c2ccc(F)cc2CCC1C (stereo unspecified)	8.92
CC(=O)NC(Cc1c[nH]c2ccccc12)C(=O)O (stereo unspecified)	-1.35
CCOC(=O)C1=C(C)NC(C)=C(C(=O)OCC)C1c1ccccn1	0.07
O=C(/C=C/c1cccc2ccccc12)N1CCCCC1	2.1
NC(=O)c1sccc1Br	-1.3
O=[N+]([O-])c1cc(C(F)(F)F)ccc1OCCO	-3.63
